The panel holds about 83,000 compounds, 20% with a hit somewhere; the sample as a whole holds those more often.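 Percent growth is the endpoint: 0 to 100 indicates growth inhibition (40 means 60% inhibition), 0 means no net growth, and negative values indicate cell death.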 Unmarked numbers belong to inactive results. The source made the active and inactive calls. How the source made its calls: active means growth percent below 10; inactive means the rest.
The compounds below were run on HL-60(TB) leukemia (assay: NCI-60 one-dose screen, 48 h (100 = growth as untreated, 0 = no growth, -100 = all killed)). Conditions: 10 µM unless noted.
`O=c1ccc(N=Nc2ccc([N+](=O)[O-])cc2)ccc1O` gave a growth of 10%.
For `O=c1c2cc(Cl)ccc2oc2ccc(OCCCCCN3CCCCC3)cc12`, the growth was 38.5%.
`CCN(CC)CCOc1ccc2c(c1O)C(=O)c1ccccc1C2=O` showed a growth of 71.4%.
For `Cn1c(=O)c2c(nc(Cl)n2CCl)n(C)c1=O`, the growth was 45.7%.
`COc1cc(/C=C2\CN(S(=O)(=O)c3ccc(C)cc3)C/C(=C\c3cc(CN4CCCCC4)c(O)c(OC)c3)C2=O)cc(CN2CCCCC2)c1O` was tested, and the growth was -37.2% (active).
In the case of `O=C1C(Nc2ccc(Br)cc2)=C(I)C(=O)c2ncccc21`, the growth is reported as -43.2% (active).
`NC(=O)Nc1cc(-c2cccc(F)c2)sc1C(=O)N[C@H]1CCCNC1` was tested, and the growth was -29.9% (active).
`O=C1ON=[N+](c2ccc(Cc3ccc([N+]4=NOC(=O)C4CN4CCOCC4)cc3)cc2)C1CN1CCOCC1` (centres undefined) showed a growth of 86.4%.
With `N=c1sc(Cc2cc(Cl)ccc2Cl)cn1CC(=O)c1ccccc1` the growth was 29.6%.
In the case of `Cc1ccc(S(=O)(=O)c2nc(-c3ccccc3)oc2SCC(N)=O)cc1`, the growth is reported as 65.3%.
`O=C1c2ccccc2Cc2cccc(Cl)c21` was tested, and the growth was 39.5%.
`C/C(=N/O)c1ccc(NC(=O)Cn2nc(-c3ccc(Cl)cc3)nc2N)cc1` gave a growth of 94.7%.
`C[C@H]1[C@H](C)CC[C@]2(C(=O)O)CC[C@]3(C)C(=CC[C@@H]4[C@@]5(C)C/C(=C/c6ccco6)C(=O)C(C)(C)[C@@H]5CC[C@]43C)[C@H]12` was tested, and the growth was -3.02% [100 µM] (active).
Compound `Cc1cc(C)c(/C=C2\C(=O)Nc3ccc(NC(=O)CCCCCCC(=O)NO)cc32)[nH]1` has a growth of 19.4%.

Reference: PubChem BioAssay (NCI)
